Source: PubChem BioAssay (NCATS)
Records with an inconclusive call do not appear. Where a call stands in place of a potency, no number is given. Calls of active or inactive are those of the source. The call rests on the fitted dose curve; in most records, active means well fitted curve in the direction sought with a large enough effect; inconclusive means small, poorly fitted or top-dose-only effect, or another doubt; inactive means no such curve, though single readings can be large; an effect the other way counts as inactive or inconclusive.

What was measured:
[1] = qHTS of pediatric cancer cell lines to identify multiple opportunities for drug repurposing: Primary screen for NB1643 cells (AID 1347099); further: nearly all actives have a fitted effect of over 50% in size; further: potency means the concentration at half of the fitted maximal effect
In short: (§1)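 Readout: CellTiter-Glo luminescence, 48 h treatment. Controls DMSO (neutral) and bortezomib 2.3 µM final (positive). Potency and efficacy taken from primary-screen concentration-response curves.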

[2] = qHTS of pediatric cancer cell lines to identify multiple opportunities for drug repurposing: Primary screen for LAN-5 cells (AID 1347100); further: potency means the concentration at half of the fitted maximal effect
In short: (§2)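 Cells (500-1,000/well) in growth media were settled 5 h at 37 degrees C, then given compounds for 48 h. Viability was read as CellTiter-Glo luminescence. Primary runs used MIPE at 11 points (0.78 nM-46 µM) and NPC at 8 points (0.59 nM-46 µM); follow-ups used 11 points.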

[3] = qHTS of pediatric cancer cell lines to identify multiple opportunities for drug repurposing: Primary screen for Rh18 cells (AID 1347102); further: nearly all actives have a fitted effect of over 65% in size; further: potency means the concentration at half of the fitted maximal effect
In short: as §2

[4] = qHTS of pediatric cancer cell lines to identify multiple opportunities for drug repurposing: Primary screen for OHS-50 cells (AID 1347103); further: nearly all actives have a fitted effect of over 40% in size; further: potency means the concentration at half of the fitted maximal effect
In short: (§3)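 Cells (500-1,000/well) rested 5 h, then received compounds for 48 h; metabolically active cells were measured by CellTiter-Glo luminescence. Final concentrations spanned up to 46 µM (MIPE, 11-point) or 0.59 nM-46 µM (NPC, 8-point) in primary screens, 11-point in follow-ups.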

[5] = qHTS of pediatric cancer cell lines to identify multiple opportunities for drug repurposing: Primary screen for RD cells (AID 1347104); further: nearly all actives have a fitted effect of over 55% in size; further: potency means the concentration at half of the fitted maximal effect
In short: as §1

[6] = qHTS of pediatric cancer cell lines to identify multiple opportunities for drug repurposing: Primary screen for control Hh wild type fibroblast cells (AID 1347106);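 further: series mostly up to about 46 µM; a drop in luminescence marks cytotoxicity and a rise apparent proliferation; nearly all actives have a fitted effect of over 55% in size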
In short: as §2

[7] = qHTS of pediatric cancer cell lines to identify multiple opportunities for drug repurposing: Primary screen for Rh30 cells (AID 1347107); further: nearly all actives have a fitted effect of over 75% in size; further: potency means the concentration at half of the fitted maximal effect
In short: as §2

[8] = qHTS of pediatric cancer cell lines to identify multiple opportunities for drug repurposing: Primary screen for MG 63 (6-TG R) cells (AID 1347105); further: nearly all actives have a fitted effect of over 50% in size; further: potency means the concentration at half of the fitted maximal effect
In short: as §1

[9] = qHTS of pediatric cancer cell lines to identify multiple opportunities for drug repurposing: Primary screen for Rh41 cells (AID 1347108); further: nearly all actives have a fitted effect of over 70% in size; further: potency means the concentration at half of the fitted maximal effect
In short: as §1

[10] = qHTS of pediatric cancer cell lines to identify multiple opportunities for drug repurposing: Primary screen for BT-12 cells (AID 1347101); further: nearly all actives have a fitted effect of over 25% in size; further: potency means the concentration at half of the fitted maximal effect
In short: as §3

| SMILES | Potency [1] | Potency [2] | Potency [3] | Potency [4] | Potency [5] | Potency [6] | Potency [7] | Potency [8] | Potency [9] | Potency [10] |
| --- | --- | --- | --- | --- | --- | --- | --- | --- | --- | --- |
| c1cc(OCCN2CCCCC2)cc(-c2n[nH]c3ccc(-c4ncn[nH]4)cc23)c1 | 5.9 µM (active) | 14.8 µM (active) | inactive | 6.85 µM (active) | inactive | inactive | inactive | – | – | – |
| COc1cc2ncnc(Nc3cc(Br)c(O)c(Br)c3)c2cc1OC | 1.32 µM (active) | 16.6 µM (active) | inactive | 27.3 µM (active) | 0.935 µM (active) | inactive | inactive | – | – | – |
| C=C1c2cccc(O)c2C(O)=C2C(=O)[C@@]3(O)C(O)=C(C(N)=O)C(=O)[C@@H](N(C)C)[C@@H]3[C@@H](O)[C@H]12 | 23.5 µM (active) | 13.2 µM (active) | inactive | inactive | inactive | inactive | – | inactive | – | – |
| O=C(Nc1ccccc1)Nc1ccc(-c2ccc(C(=O)[C@H]3CCC[C@H]3C(=O)O)cc2)cc1 | inactive | inactive | inactive | – | – | inactive | – | – | – | – |
| NC(=O)c1noc([C@H](CCCC2CCCCC2)CC(=O)NO)n1 | 18.7 µM (active) | 14.8 µM (active) | 13.2 µM (active) | 7.69 µM (active) | – | inactive | 18.7 µM (active) | – | – | – |
| COC(=O)[C@H](c1ccccc1Cl)N1CCc2sccc2C1 | 20.9 µM (active) | inactive | inactive | – | – | inactive | inactive | inactive | inactive | – |
| CN1CCc2c(n(Cc3ccc(C(=O)NO)cc3)c3ccccc23)C1 | 11.8 µM (active) | 16.6 µM (active) | 18.7 µM (active) | 21.7 µM (active) | 18.7 µM (active) | inactive | inactive | – | 11.8 µM (active) | – |
| CC(=O)OCC(=O)[C@@]1(O)CC[C@H]2[C@@H]3CCC4=CC(=O)C=C[C@]4(C)[C@@H]3[C@@H](O)C[C@@]21C | inactive | inactive | inactive | – | inactive | inactive | inactive | inactive | – | – |
| O=C(C=Cc1ccc(O)cc1)c1ccc(O)cc1O | 13.2 µM (active) | 20.9 µM (active) | inactive | – | – | inactive | – | – | – | – |
| Cc1ccc(NC(=O)c2cccc(N(C)C)c2)cc1NC(=O)c1ccc(O)cc1 | 0.332 µM (active) | 2.96 µM (active) | inactive | inactive | 2.64 µM (active) | inactive | – | – | 2.96 µM (active) | – |
| COc1c(C)cnc(Cn2cnc3c(Cl)nc(N)nc32)c1C | 0.264 µM (active) | 0.166 µM (active) | 0.332 µM (active) | 0.432 µM (active) | – | – | inactive | – | 1.18 µM (active) | – |
| CCC(=O)NCC[C@@H]1CCc2ccc3c(c21)CCO3 | inactive | inactive | inactive | – | – | inactive | inactive | inactive | – | – |
| CC(C)Oc1cc(Nc2nc(N[C@@H](C)c3ccc(F)cn3)ncc2Cl)[nH]n1 | 1.48 µM (active) | 2.35 µM (active) | 5.26 µM (active) | 21.7 µM (active) | 13.2 µM (active) | inactive | 8.33 µM (active) | 5.9 µM (active) | 5.26 µM (active) | – |
| NCc1c[nH]c(=S)n1[C@H]1CCc2c(F)cc(F)cc2C1 | 9.35 µM (active) | 23.5 µM (active) | 16.6 µM (active) | – | 33.2 µM (active) | – | – | – | – | – |
| CN(C)CC[C@H](CSc1ccccc1)Nc1ccc(S(=O)(=O)NC(=O)c2ccc(N3CCN(Cc4ccccc4-c4ccc(Cl)cc4)CC3)cc2)cc1[N+](=O)[O-] | 0.0187 µM (active) | 0.0209 µM (active) | 0.187 µM (active) | 6.85 µM (active) | 5.9 µM (active) | inactive | 11.8 µM (active) | – | 11.8 µM (active) | – |
| CC1CNc2c(cccc2S(=O)(=O)N[C@@H](CCCN=C(N)N)C(=O)N2CC[C@@H](C)C[C@@H]2C(=O)O)C1 (some centres undefined) | 5.26 µM (active) | 9.35 µM (active) | inactive | inactive | – | – | inactive | inactive | – | – |
| O=C1NC(=O)C(=Cc2ccc(-c3ccc(F)cc3O)o2)S1 | inactive | inactive | inactive | 1.72 µM (active) | – | inactive | – | – | inactive | – |
| OCCn1cc(-c2ccc3c(c2)CCC3=NO)c(-c2ccncc2)n1 | 11.8 µM (active) | inactive | inactive | inactive | – | – | – | inactive | inactive | – |
| Cc1nc2c([nH]1)CCN(C(=O)c1ccc(NC(=O)c3ccccc3-c3ccccc3)cc1)c1ccccc1-2 | inactive | inactive | inactive | – | inactive | inactive | inactive | inactive | inactive | – |
| COc1nccc(-c2c(-c3ccc(F)cc3)ncn2C2CCNCC2)n1 | inactive | inactive | inactive | – | – | inactive | – | inactive | inactive | – |
| Cc1cc2c(cc1C1(c3ccc(C(=O)O)cn3)CC1)C(C)(C)CCC2(C)C | inactive | inactive | inactive | – | – | inactive | – | inactive | inactive | – |

| SMILES | Potency [1] | Potency [2] | Potency [3] | Potency [4] | Potency [5] | Potency [6] | Potency [7] | Potency [8] | Potency [9] | Potency [10] |
| --- | --- | --- | --- | --- | --- | --- | --- | --- | --- | --- |
| CCNC(=O)c1noc(-c2cc(C(C)C)c(O)cc2O)c1-c1ccc(CN2CCOCC2)cc1 | 0.105 µM (active) | 0.105 µM (active) | 0.0935 µM (active) | 0.153 µM (active) | 0.235 µM (active) | – | – | – | 0.148 µM (active) | – |
| CC(O)=C(C#N)C(=O)Nc1ccc(C(F)(F)F)cc1 | 23.5 µM (active) | inactive | inactive | – | – | inactive | – | – | – | – |
| Cc1cccc2c1CC[C@H](CN1CCC(c3c(Cl)cccc3Cl)CC1)C[C@@H]2O | inactive | 18.7 µM (active) | inactive | 5.44 µM (active) | 33.2 µM (active) | inactive | inactive | inactive | – | – |
| CCC(=C(CC)c1ccc(O)cc1)c1ccc(O)cc1 | 9.35 µM (active) | 16.6 µM (active) | inactive | 30.6 µM (active) | – | inactive | inactive | 18.7 µM (active) | – | – |
| Nc1nc(Cl)nc2c1ncn2[C@@H]1O[C@H](CO)[C@@H](O)[C@H]1F | 3.72 µM (active) | 0.0372 µM (active) | inactive | – | – | inactive | inactive | 1.18 µM (active) | – | – |
| COc1cc([C@@H]2c3cc4c(cc3[C@@H](O[C@@H]3O[C@@H]5CO[C@@H](C)O[C@@H]5[C@H](O)[C@@H]3O)[C@H]3COC(=O)[C@H]23)OCO4)cc(OC)c1O | 0.662 µM (active) | 0.235 µM (active) | – | 2.73 µM (active) | – | inactive | inactive | – | – | – |
| CCNC(=O)Nc1ccc(Oc2ncnc(N)c2C=NOC)cc1Cl | inactive | – | inactive | inactive | inactive | inactive | inactive | inactive | inactive | inactive |
| CNC1CCC(N(Cc2cccc(-c3ccncc3)c2)C(=O)c2sc3ccccc3c2Cl)CC1 (centres undefined) | 20.9 µM (active) | – | 23.5 µM (active) | 19.3 µM (active) | 18.7 µM (active) | inactive | – | 29.6 µM (active) | – | 30.6 µM (active) |
| CNc1nc(Nc2ccc(C(=O)N3CCOCC3)cc2OC)ncc1Cl | 4.69 µM (active) | – | inactive | – | inactive | inactive | – | – | inactive | inactive |
| O=C1NC(=O)C(c2cnc3ccccn23)=C1c1cn2c3c(cccc13)CN(C(=O)N1CCOCC1)CC2 | 20.9 µM (active) | 2.96 µM (active) | – | – | – | inactive | – | – | – | – |
| CC(=O)N1CCN(c2ccc(OCc3nn(C)c(C)c3-c3cccc4c(CCCOc5cc(C)c(Cl)c(C)c5)c(C(=O)O)n(Cc5cccnc5)c34)cc2)CC1 | 18.7 µM (active) | 20.9 µM (active) | – | – | 18.7 µM (active) | inactive | – | 29.6 µM (active) | 18.7 µM (active) | – |
| Cn1cnc(-c2cc3nccc(Oc4ccc(NC(=S)NC(=O)Cc5ccccc5)cc4F)c3s2)c1 | 16.6 µM (active) | 16.6 µM (active) | – | 34.3 µM (active) | – | inactive | – | – | – | – |
| CN1CCN(c2ncc(-c3cc(Cl)cc(Cl)c3Cl)c(N)n2)CC1 | 16.6 µM (active) | – | inactive | 3.85 µM (active) | – | inactive | inactive | inactive | inactive | 4.32 µM (active) |
| COc1ccc(-c2oc3c(CC=C(C)C)c(O)cc(O)c3c(=O)c2O)cc1 | 14.8 µM (active) | – | inactive | – | 37.2 µM (active) | inactive | – | – | 18.7 µM (active) | inactive |
| NC(N)=Nc1nc(CSCCC(N)=NS(N)(=O)=O)cs1 | 8.33 µM (active) | – | inactive | – | – | inactive | – | – | – | inactive |
| CNC(=O)c1ccc2c(C(=Nc3cccc(CN(C)C)c3)c3ccccc3)c(O)[nH]c2c1 | 16.6 µM (active) | – | inactive | 13.7 µM (active) | – | inactive | inactive | – | – | inactive |
| COc1cc(N2CCN(C)CC2)ccc1Nc1nc(N)c(C(=O)c2c(Cl)cccc2Cl)s1 | 14.8 µM (active) | 16.6 µM (active) | – | inactive | 29.6 µM (active) | inactive | inactive | inactive | inactive | – |
| O=C(O)Cc1cccc(OCCCN(Cc2cccc(C(F)(F)F)c2Cl)CC(c2ccccc2)c2ccccc2)c1 | inactive | – | – | 27.3 µM (active) | 33.2 µM (active) | inactive | 23.5 µM (active) | – | 23.5 µM (active) | 24.3 µM (active) |
| CCC(=O)OCC(=O)[C@@]1(OC(=O)CC)[C@@H](C)C[C@@H]2[C@H]3CCC4=CC(=O)C=C[C@]4(C)[C@@]3(F)[C@@H](O)C[C@@]21C | 2.35 µM (active) | – | inactive | 10.9 µM (active) | 6.62 µM (active) | inactive | inactive | – | 0.148 µM (active) | 6.11 µM (active) |
| CN(C)CCN(Cc1ccc(Cl)cc1)c1ccccn1 | 14.8 µM (active) | – | inactive | – | – | inactive | inactive | inactive | – | inactive |
